Only some compounds are listed: those with a hit (about 17% of all), similar ones and a draw of the others.
DT40 TDP1 no CPT – qHTS for Inhibitors of human tyrosyl-DNA phosphodiesterase 1 (TDP1): qHTS in cells in absence of CPT | AID 686978, 2013 | Potency, µM (top dose mostly 46.2 µM), most hits filed as inhibitors | DT40 Tdp1-/- hTDP1 cells, no CPT, ATP luminescence, 48 h | 420,000 tested, 15% active; further: nearly all actives have a fitted effect of over 55% in size
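Stably hTDP1-transfected Tdp1-null chicken DT40 cells were treated with library compounds minus camptothecin and grown for at least 48 hr at 37 °C, after which cellular ATP was quantified by luminescence.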
TDP1 inh – qHTS Assay for Inhibitors of Tyrosyl-DNA Phosphodiesterase (TDP1). Tyrosyl-DNA phosphodiesterase 1 (Homo sapiens), Q9NUW8. recombinant TDP1, AlphaScreen DNA substrate cleavage. Potency, µM (titrated, usually from 130 µM), most hits filed as inhibitors. 350,000 tested, 0.28% active. AID 485290, 2010; further: nearly all actives have a fitted effect of over 40% in size
Target sequence (Q9NUW8 whole entry, looked up): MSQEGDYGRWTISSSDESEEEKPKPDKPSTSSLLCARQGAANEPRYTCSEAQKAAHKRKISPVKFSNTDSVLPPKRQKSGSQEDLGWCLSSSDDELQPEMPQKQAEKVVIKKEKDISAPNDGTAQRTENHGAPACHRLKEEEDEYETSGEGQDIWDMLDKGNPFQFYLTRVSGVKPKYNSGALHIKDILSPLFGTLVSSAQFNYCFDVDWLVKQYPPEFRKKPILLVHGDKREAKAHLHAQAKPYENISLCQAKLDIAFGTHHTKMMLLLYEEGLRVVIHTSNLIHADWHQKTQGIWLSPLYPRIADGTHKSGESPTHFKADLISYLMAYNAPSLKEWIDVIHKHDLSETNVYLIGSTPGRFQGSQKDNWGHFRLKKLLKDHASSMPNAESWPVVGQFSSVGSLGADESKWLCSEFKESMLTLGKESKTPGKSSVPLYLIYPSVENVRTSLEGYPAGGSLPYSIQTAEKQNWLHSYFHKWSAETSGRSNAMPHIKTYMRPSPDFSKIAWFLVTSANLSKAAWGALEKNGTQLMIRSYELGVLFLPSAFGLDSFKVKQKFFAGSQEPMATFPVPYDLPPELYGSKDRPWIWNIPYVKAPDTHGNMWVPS
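Steps: enzyme plus compound, 15 min RT; add biotin/phosphotyrosine-FITC oligonucleotide (15 nM final), react 5 min; add donor/acceptor beads (10 ug/ml final), 10 min; read AlphaScreen. Tdp1 at 1 nM final.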
DT40 TDP1 CPT – qHTS for Inhibitors of human tyrosyl-DNA phosphodiesterase 1 (TDP1): qHTS in cells in presence of CPT; Potency, µM (titrated, usually from 46.2 µM), hits mostly inhibitors; 420,000 tested, 12% active; chicken DT40 Tdp1-/-;hTDP1 cells + 20 nM CPT, ATP luminescence, 48 h; further: nearly all actives have a fitted effect of over 55% in size
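Chicken DT40 Tdp1-/- cells stably complemented with human TDP1 were seeded at 400 cells/well in medium containing 20 nM camptothecin, exposed to pin-transferred compounds, and grown at 37 °C for at least 48 hr. Viability was read as ATP luminescence.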
ClpP mod – qHTS Assay for Activators of ClpP | Potency, µM (series often up to 57.5 µM) | ATP-dependent Clp protease proteolytic subunit (Bacillus subtilis (strain 168)), P80244 | AID 651965, 2013 | 340,000 tested, 1.9% active | purified B. subtilis ClpP, FRET peptide cleavage, 20 min; active means well fitted falling curve with a large enough effect; inconclusive means small, poorly fitted or top-dose-only effect; inactive means no such curve, though single readings can be large or run the other way; further: the source files actives as falling curves though it sought activators and does not explain the sign; nearly all actives have a fitted effect of over 65% in size
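ClpP 10 microg/mL final, pH 8 Tris/KCl buffer with BSA, glycerol, Tween-20; compound pinned in; FRET-FV substrate; RT 20 min; Ex320/Em430; ΔFRET vs ADEP 5.8 microM, DMSO, no enzyme.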
Numbers stand for hits; . = inactive; ? = inconclusive; / = no result shown; [ ] = another dose, or the depositor's remark. Unless noted, the call rests on the fitted dose curve; in most records, active means well fitted curve in the direction sought with a large enough effect; inconclusive means small, poorly fitted or top-dose-only effect, or another doubt; inactive means no such curve, though single readings can be large; an effect the other way counts as inactive or inconclusive.

SMILES	DT40 TDP1 no CPT	TDP1 inh	DT40 TDP1 CPT	ClpP mod
O=C(CC1(O)C(=O)N(Cc2ccccc2)c2ccccc21)c1ccc2c(c1)OCO2 (centres undefined)	?	.	?	.
COc1ccc(CN2C(=O)C(CC(=O)NCC3CCCCC3)CC(C(=O)N3CCOCC3)=C2C)cc1 (centres undefined)	.	/	.	.
Cc1ccc(C)c(NC(=O)Nc2csc3c2CCCC3)c1	?	.	?	.
CCNC(=S)NNC(=O)c1cc(-c2ccccc2C)nc2ccccc12	.	.	.	.
Cc1ccccc1CN(CC(=O)Nc1cccc([N+](=O)[O-])c1)S(=O)(=O)c1ccc(Cl)cc1	?	.	?	.
COc1ccccc1C(=O)Nc1cccc(Oc2c(F)c(F)c(F)c(F)c2F)c1	?	/	.	/
C=CCn1c(SCc2cc(=O)n3ccsc3n2)nc2cc(Cl)ccc2c1=O	?	.	.	/
COC(=O)c1c(NC(=O)COC(=O)c2ccc(O)cc2)sc2c1CCCCC2	29µM	.	?	/
CCCCCn1c(-c2ccc(OC)c(OC)c2)nc2ccccc21	7.31µM	.	?	.
OC(c1ccc2c(c1)CN(Cc1cccn1-c1cccnc1)CCO2)C1CCCCC1 (centres undefined)	.	/	?	/
O=C(c1ccc(CNS(=O)(=O)c2cccc(Cl)c2)cc1)N1CCCC1	.	.	.	/
CCC(=O)c1ccc(OCCN2CCOCC2)cc1	.	.	.	.
CC(C)c1ccc(/C=C/C(=O)Nc2nncs2)cc1	13µM	.	?	.
O=C(CCS(=O)(=O)c1nc(-c2ccc3c(c2)OCO3)cc(C(F)(F)F)n1)Nc1ccccc1F	8.2µM	.	7.31µM	?
Cc1cccc(OC(=O)c2cc(-c3ccc4c(c3)OCCO4)on2)c1	.	.	.	25µM
CCC1(C)Cc2ccccc2-c2nc3n(c(=O)c21)CCS3 (centres undefined)	8.2µM	.	?	?
Cc1cc(C(=O)NC2CCCN(Cc3ccc(Cl)cc3)C2)c(C)o1 (centres undefined)	?	.	?	.
O=C(O)c1ccc(Cn2cc(/C=C\[N+](=O)[O-])c3ccccc32)o1	.	.	.	.
CCCCCCCC(=O)Nc1cc(C(=O)NCCC)ccc1N1CCC2(CC1)CC(c1ccccc1)=NO2	12µM	/	?	.
O=C(CN1CCc2ccccc21)NC(=O)NCc1ccccc1	?	.	?	/
CCCCCCCCN1C(=O)[C@H](CC(=O)NCC2CCCCC2)C[C@@]2(C(=O)OCC)CCCC=C12	18.4µM	/	20.6µM	.
O=C(/C=C/c1ccco1)NC(=S)Nc1cccc(-c2nc3ccccc3s2)c1	5.8µM	/	4.6µM	.
CCOc1ccc(CSCCNC(=S)Nc2ccccc2)cc1	23.1µM	.	23.1µM	.
O=C1CCc2cc(S(=O)(=O)Nc3ccc(Cl)cc3)ccc2N1	/	.	/	/
COc1cc(OC)cc(C(=O)N[C@H](C(=O)OCC(N)=O)C(C)C)c1	.	.	.	.
SMILES	DT40 TDP1 no CPT	TDP1 inh	DT40 TDP1 CPT	ClpP mod
Cn1c(=O)c2c(nc(N/N=C/c3ccncc3)n2Cc2ccccc2)n(C)c1=O	?	.	?	.
CCOc1ccc(CCNc2nc3c(c(=O)n(C)c(=O)n3C)n2CC)cc1OCC	14µM	.	16µM	.
CC1=C(C(=O)OCC2CCCO2)C(c2coc3ccccc3c2=O)C2=C(CCCC2=O)N1 (centres undefined)	.	.	.	.
COc1ccccc1NS(=O)(=O)c1ccc(C(=O)N2CCN(c3ccccn3)CC2)cc1	13µM	.	23µM	.
COc1ccc(NC(=O)c2sc(=O)n(Cc3ccc4ccccc4c3)c2C)cc1OC	?	/	?	.
Cc1nc(N)ncc1-c1ccc2c(c1)OCO2	.	/	.	.
O=C(CN1C(=O)NC2(CCCCCCC2)C1=O)Nc1cccc(Br)c1	21µM	.	16µM	.
O=C(NCCCN1CCCC1=O)c1cccc(S(=O)(=O)Nc2ccc(Br)cc2)c1	.	.	.	.
COc1ccc(C(=O)CNc2ccccc2C#N)cc1	21µM	.	?	/
CCCCCCCCCCCCCCCC(=O)OC[C@@H](O)[C@H]1OC[C@H](O)[C@H]1O	.	/	.	/
CCOC(=O)C1(C)CCCN(C(=O)c2ccc3c(c2)OCO3)C1 (centres undefined)	.	/	.	.
Cc1nc(CS(=O)c2ccc(Cl)cc2)cc(NCc2ccc(Cl)cc2Cl)n1 (centres undefined)	20.6µM	.	14.6µM	.
COc1cccc(NC(=O)c2ccc(NC(=O)C3CC(=O)OC34CCCCC4)cc2)c1 (centres undefined)	?	.	18.4µM	.
Cn1nnnc1SCCCNCc1cc(Cl)ccc1OCc1ccccc1F	8.2µM	.	21µM	.
COc1ccc(-c2csc(C(C)(NC(C)=O)c3ccccc3)n2)cn1 (centres undefined)	?	/	?	.
Cc1cc(=O)[nH]c(N2CCCNCC2)n1	.	/	.	/
COC(=O)c1ccc2nc(-c3ccco3)c(Cc3cccc(Cl)c3)n2c1	16µM	/	?	.
CCn1c(C(=O)NCCc2ccc(OC)c(OC)c2)cc2sc(Cl)cc21	12µM	.	18µM	.
COc1ccc(OC(=O)c2cc(-c3ccc4c(c3)OCCO4)on2)cc1	?	.	?	.
CCCCCC(=O)Nc1ccc(S(=O)(=O)Nc2nccnc2OC)cc1	.	.	.	25µM
COC(=O)c1ccc(C(NC(=O)OCc2ccccc2)/C(C)=C/[C@@H](C)C(=O)NCCN2CCOCC2)cc1 (some centres undefined)	/	.	/	/
COc1cc2sc3cc(NCc4ccc5c(c4)OCO5)ccc3c(=O)c2cc1OC	16.4µM	.	?	?
O=C(Cc1ccc(Cl)cc1)NO	?	/	?	.
CCOc1cccc(-c2c(C(=O)N/N=C(\C)c3ccncc3)nnn2-c2nonc2N)c1	.	.	.	.
COc1cc(NC(=O)c2cccc3c2C(=O)N(C2CCCCC2)C3)cc(OC)c1	?	.	.	.
C[C@H]1O[C@@H](n2cc(F)c(=O)[nH]c2=O)[C@H](O)[C@@H]1O	?	.	?	.
Nc1c(C(=O)NCCN2CCOCC2)c2nc3ccccc3nc2n1CCc1ccccc1	21µM	.	?	?
COc1ccc(OC)c(/C=C/c2ccc3ccccc3n2)c1	?	/	?	.
N#Cc1c(-c2ccncc2)cc(-c2ccc(F)cc2)nc1N	.	/	.	.

High-throughput results: PubChem BioAssay, National Center for Advancing Translational Sciences (NCATS)
